Dicer processing = blocks human Dicer maturation of pre-miR-21; Q9UPY3; cat-ELCCA pre-miR-21 Dicer processing, chemiluminescence; active compounds read high; z-score at 25 µM; hit rate 6% among 47,000; AID 1347074; in the data active means z-score above about 3, passing the limit was not always enough;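 further: plate controls were vehicle for no effect and no enzyme for full effect; higher signal means more uncleaved substrate so more Dicer inhibition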
The depositor's hits bear a star. Many of the other results were omitted from the sample, so hits are more common in it than they were.

`CN(C)/C=C\c1ccnc(-c2cc(/C=C\N(C)C)ccn2)c1` gave Dicer processing 2.2.
For Cc1cc(C)c(C(=O)Nc2ccccc2)c(CC(C)(C)C(=O)O)c1 the results were Dicer processing 4.7*.
CCC1CSC(Nc2ccc(C)c(Cl)c2)=N1 (stereo unspecified) was read as Dicer processing -0.71.
COc1cccc(Oc2ccc(NC(=O)c3cc4cc(Br)ccc4o3)cn2)c1 was read as Dicer processing 3.1*.
`CC(=O)Cn1cnc2c(sc3nc(C)cc(C)c32)c1=O` gave Dicer processing 0.8.
Screening CCSc1cc(C(F)(F)F)c(C(=O)N(C)Cc2c(OC)cccc2OC)cn1 returned Dicer processing -0.69.
For O=C(CSc1nnc2ccccn12)Nc1ccc(Cl)cc1 the results were Dicer processing 0.1.
Screening COc1ccc(/C(O)=C2\C(=O)C(=O)N(CCCn3ccnc3)C2c2ccccc2F)cc1 (stereo unspecified) returned Dicer processing 0.61.
`COc1ccccc1C1Nc2ccccc2NC2=C1C(=O)CC(c1ccc(Cl)cc1)C2` (stereo unspecified) gave Dicer processing 4.3*.
For Cc1ccc(NCN2C(=O)c3ccccc3C2=O)c(C)c1 the results were Dicer processing 0.9.
O=C(O)c1cc2cc(OCc3ccccc3)ccc2[nH]1 was read as Dicer processing -0.97.
For N#Cc1c(-c2ccncc2)[nH]c(=S)[nH]c1=O the results were Dicer processing 3.6*.
For CC(C)(C)CC(C)(C)NC(=O)C(Cl)Cl the results were Dicer processing -0.45.
CSc1nc(C=Nc2ccccc2)c(O)n1Cc1ccccc1Cl was read as Dicer processing 5.1*.
Screening CC(=O)Nc1ccc(S(=O)(=O)Nc2nc(C)cc(C)n2)cc1 returned Dicer processing -1.6.
`Oc1ccccc1Nc1nc(NCc2ccco2)c2ccccc2n1` gave Dicer processing 3.1*.
Cn1nc(C(F)(F)F)cc1OC(=O)c1ccccc1Cl was read as Dicer processing -0.32.
O=c1c2cn[nH]c2[nH]c(=S)n1-c1ccc(Cl)cc1 was read as Dicer processing 0.26.
For CCCSc1nnc2c(n1)OC(c1ccc(C(=O)O)cc1)Nc1ccccc1-2 (stereo unspecified) the results were Dicer processing 0.57.
For CC1(C)Cc2cc3c(cc2C(SCc2ccccc2)=N1)OCCO3 the results were Dicer processing -0.25.
`COc1ccc2c(c1)CCCN2Cc1c[nH]c2ccccc12` gave Dicer processing -1.9.
For O=C1c2cccnc2C(=O)N1c1ccc(F)cc1 the results were Dicer processing 1.7.
For O=C(CC1(O)C(=O)Nc2ccccc21)c1ccc(C2CCCCC2)cc1 (stereo unspecified) the results were Dicer processing 4.2*.
For CCOC(=O)c1c(C)oc(=O)c(Br)c1C the results were Dicer processing -1.1.
`Cc1cc(S(=O)(=O)n2cccc2)c(Cl)cc1Cl` gave Dicer processing -1.6.
Clc1ccc(C2CC(c3ccccc3)=NN2c2ccccc2)cc1 (stereo unspecified) was read as Dicer processing 0.7.
`Cc1cc(C)c2c(=O)cc(-c3ccccc3Cl)oc2c1` gave Dicer processing 1.6.
Nc1nc(SCc2nc(-c3ccc(Cl)cc3)no2)n[nH]1 was read as Dicer processing -0.25.
`CCOC(=O)N1CCc2c(sc3[nH]c(=S)n(Cc4ccccc4)c(=O)c23)C1` gave Dicer processing 2.7.
`CCOC(=O)CSc1nc2ccccc2[nH]1` gave Dicer processing -0.04.
`O=C(O)CCSc1nnc(-c2cccnc2)o1` gave Dicer processing -0.09.
`CS(=O)(=O)c1ccc2sc(NC(=O)c3cc4ccccc4o3)nc2c1` gave Dicer processing -0.08.
CCc1ccc(C(Nc2ccccn2)c2ccc3cccnc3c2O)cc1 (stereo unspecified) was read as Dicer processing 8.3.
Cc1noc(C)c1C(=O)Oc1ccc(-c2n[nH]nc2C#N)cc1 was read as Dicer processing -0.06.
Screening O=C(c1ccccc1)c1cccn1S(=O)(=O)c1cc(C(F)(F)F)cc(C(F)(F)F)c1 returned Dicer processing 0.94.
For COc1ccc(O)c(C2=NN3C(C2)c2cccc(OC)c2OC3c2ccc(O)c(OC)c2)c1 (stereo unspecified) the results were Dicer processing 0.94.
For O=C(c1cc2n(n1)C(C(F)(F)F)CC(c1ccc(Br)cc1)N2)N1CCOCC1 (stereo unspecified) the results were Dicer processing 5*.
For COc1ccc(-c2cn3cccc(C)c3n2)cc1 the results were Dicer processing 0.29.
For O=C(CSC1=NNC(c2ccccn2)S1)c1cccc(F)c1 (stereo unspecified) the results were Dicer processing 25.
COc1ccc(N2CCN(C(=O)c3cc4n(n3)C(C(F)(F)F)CC(c3ccco3)N4)CC2)cc1 (stereo unspecified) was read as Dicer processing 0.83.
Cc1ccc(O)c(C2=NN3C(C2)c2ccccc2OC3c2cccnc2)c1 (stereo unspecified) was read as Dicer processing 3.
`CCOC(=O)c1c(C)c(C#N)c(-n2cccc2)n1-c1ccc(C)cc1` gave Dicer processing -0.09.
Screening CCOC(=O)c1cc(C(=O)OC)c(C)nc1N1CCC(NC2CCCCC2O)CC1 (stereo unspecified) returned Dicer processing -0.23.

Screening results as filed in PubChem BioAssay.
